High-throughput results: PubChem BioAssay, National Center for Advancing Translational Sciences (NCATS)
An excerpt weighted towards active compounds, which were near 7.3% of everything screened.
HCV inh: qHTS Assay for Inhibitors of Hepatitis C Virus (HCV); Huh7.5.1 HCVcc-Cre infection, luciferase reporter, 44 h; Potency, µM (titrated, usually from 41.8 µM), for the others: top-dose activity change, negative = inhibition, usual class: inhibitors; 3.4% of 340,000 active; active = well fitted inhibition curve with a large enough effect; inconclusive = small, poorly fitted or top-dose-only effect, or another doubt; inactive = no such curve, though single readings can be large or run the other way; note: potency is the fitted concentration of half-maximal effect
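Seed cells (1,000/well) for 4 h; treat with compound and infect with HCVcc-Cre, moi about 0.5. Incubate 44 h, then detect luciferase activity.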
HCMV inh: qHTS Assay for inhibitors of the human cytomegalovirus (HCMV); activity change, negative = inhibition, % at 57.5 µM; HFF cells, HCMV-luciferase reporter, 72 h; active compounds read low; 4.5% of 410,000 active; in the data active = activity change below about -60%; inconclusive = no clear call, values can overlap the other calls; inactive = above about -39%
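Cell-based, HFFs, 1000 cells/well, 16 h 37C; cpds in DMSO + HCMV-luc, MOI 1 PFU/cell; 72 h 37C; OneGlo luminescence after 5 min RT; norm. to buffer vs Salinomycin 10uM.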
FMDV antiviral: High Throughput Screening for Foot and Mouth Disease Virus Antivirals | FMDV antiviral cell-based qHTS | Potency, µM (titrated, usually from 57.9 µM), for the others: at the top dose activity change, negative = inhibition, usual class: inhibitors | 1.2% of 410,000 active | AID 1159524, 2015; calls by dose curve; tested in HEK293T cells; note: read-out not given here; potency is the fitted concentration of half-maximal effect; nearly all actives have a fitted effect of over 45% in size
VACV Venus inh: qHTS for Stage-Specific Inhibitors of Vaccinia Orthopoxvirus: Venus Reporter Primary qHTS. Vaccinia virus Venus reporter expression, fluorescence. 0.46% of 330,000 active. Potency, µM (highest dose often 36.5 µM), for inactives: at the top dose activity change, negative = inhibition, most hits filed as inhibitors; calls by dose curve; tested in A549 cells; note: potency is the fitted concentration of half-maximal effect; nearly all actives have a fitted effect of over 30% in size
VACV mCherry inh: qHTS for Stage-Specific Inhibitors of Vaccinia Orthopoxvirus: mCherry Reporter Primary qHTS; 0.63% of 310,000 active; Potency, µM (doses to about 36.5 µM), for inactives: at the top dose activity change, negative = inhibition, most hits filed as inhibitors; AID 720579, 2013; Vaccinia virus mCherry reporter infection, fluorescence; calls by dose curve; tested in A549 cells; note: potency is the fitted concentration of half-maximal effect; nearly all actives have a fitted effect of over 35% in size
* = called active by the depositor; i = inactive; ? = inconclusive; . = no result given. % is set by controls: 0 for no effect and ±100 for the full control effect.

SMILES	HCV inh	HCMV inh	FMDV antiviral	VACV Venus inh	VACV mCherry inh
CCn1cc([N+](=O)[O-])c(C(=O)Nc2ccn(Cc3ccccc3)n2)n1	3%	-74*	-11%	-12%	i
O=C(c1cccc(Cl)c1)N1CCN(Cc2ccc3c(c2)OCO3)CC1	14%	-15	-19%	.	.
CN(C)Cc1c(O)ccc2c1O/C(=C\C=C\c1ccccc1)C2=O	-11%	-65*	-18%	14%	3%
C/C(=N\Nc1nc(C)c(C)s1)c1ccc([N+](=O)[O-])cc1	?	54	28µM*	?	?
CSc1ccc(CCNC(=O)c2c(C)nn(-c3ccc(F)cc3)c2-n2cccc2)cc1	.	?	?	-7%	-22%
CCCCCN1C(=O)c2ccccc2[C@@]2(C(=O)OCC)Cc3cc(Cl)ccc3[C@@H]12	.	?	?	-25%	?
CCN(CC)c1nn2c(=O)c(C(=O)NCc3ccc(OC)cc3OC)cnc2s1	.	-10	-10%	-14%	-13%
CCOC(=O)c1cc(NC(=O)Nc2cc(C)ccn2)c(C)nc1C	-16%	-65*	-6%	-10%	-19%
Cc1cc(Oc2c(C(F)(F)F)oc3c(CN4CCC(C)CC4)c(O)ccc3c2=O)cc(C)c1Cl	.	9	-20%	-1%	-4%
CN(C)CCCN(C(=O)c1ccco1)c1nc2ccc(Cl)cc2s1	25µM*	-10	-17%	?	-17%
CCCCN1CC(N2CCCC2)CS1(=O)=O (stereo unspecified)	.	-13	.	.	.
CC(=O)Nc1ccc(-c2csc(Nc3cc(C)ccn3)n2)cc1	?	-61*	?	-15%	-28%
CC(C)c1c(C(=O)N/N=C/c2ccc(C(F)(F)F)cc2)nnn1-c1nonc1N	5.6µM*	?	-25%	.	.
NC(=O)c1ccc(NC(=O)c2ccc3c(c2)CCN3S(=O)(=O)c2ccccc2)cc1	?	32	7%	-9%	-6%
Cc1cccc(C)c1NC(=O)c1oc2c(c1C)-c1nn(Cc3ccccc3)cc1CC2	.	-82*	?	?	?
Cc1ccc(CN2C(=O)CN=C(c3ccccc3)c3ccccc32)cc1	16%	-74*	?	-9%	i
O=C(/C=C/c1ccco1)Nc1nc(-c2ccccc2)cs1	?	-10	21%	-10%	-16%
CCCC1=Nc2cc(C(=O)NCCOC)ccc2Sc2ccccc21	.	-97*	-13%	-27%	?
O=C(NC1CCCCC1)c1ccc(Cn2c(SCc3ccccc3F)nc3cccnc32)cc1	.	?	1%	-16%	i
Cc1ccc(CNCc2cn[nH]c2-c2ccc(C)cc2)cc1	.	.	.	-19%	?
COCCNC(=S)NN=C1CCCCCC1	-9%	-115*	4%	.	.
COc1ccc(CC(=O)Nc2cc(S(=O)(=O)Nc3ccc(OC)cc3)ccc2OC)cc1	13µM*	?	-24%	.	.
Cc1cc(NN=Cc2ccccn2)nc2c(C)cccc12	.	-16	.	.	.
COc1ccccc1N(CC(=O)Nc1cc(C)on1)S(=O)(=O)c1ccc(Cl)cc1	-13%	-69*	-12%	-21%	.
CCCCCCCCNc1ccc(/C=C/c2ccnc3ccccc23)cc1	.	.	.	-9%	-14%
SMILES	HCV inh	HCMV inh	FMDV antiviral	VACV Venus inh	VACV mCherry inh
O=C(C1CCCCC1)N(CCN1CCN(c2ccccc2CO)CC1)c1ccccn1	.	.	-17%	-17%	-15%
Cc1c(C(=O)Nc2ccc(F)c(C(F)(F)F)c2)sc2nc(-c3ccccc3)cn12	.	-98*	-9%	?	-24%
COc1ccccc1-c1ccnc(-n2ncc(C(=O)N3CCN(C4CCCC4)CC3)c2-c2ccco2)n1	.	.	0%	-7%	-19%
FC(F)(F)COc1nc(N/N=C/c2cccnc2)nc(N2CCCCC2c2ccccn2)n1 (stereo unspecified)	?	-72*	-14%	-10%	i
Clc1cccc(-n2ncc3c(Nc4ccc5c(c4)OCCO5)ncnc32)c1	.	-24	-10%	-8%	-25%
CCCC(=O)c1cc(-c2nc3ccccc3n2C)n(C)c1	22µM*	17	8%	-21%	i
Cc1nc(N2CCCC2)c2c(C(=O)Nc3ccc(C)c(Cl)c3)c(C)oc2n1	.	-13	-9%	-15%	i
Cc1cc(N/N=C/c2ccc(F)cc2)nc(-n2nc(C)cc2C)n1	2µM*	-96*	0%	?	?
CCN(CC)c1ccc(C=Nc2cccc(S(=O)(=O)N3CCOCC3)c2)c(O)c1	-14%	6	6%	-17%	-19%
CCCN1CCN(c2ncc3c(n2)CCN(Cc2ccc(OC)c(OC)c2OC)C3)CC1	.	6	-19%	-12%	-12%
O=C(CN1C(=O)COc2ccc(S(=O)(=O)N3CCCC3)cc21)Nc1cccc(F)c1	-8%	-5	0%	.	.
CC(C)NS(=O)(=O)c1ccc(OCC(=O)N2CCCC2)cc1	20%	27	.	2%	i
Cc1ccc(-n2c(O)c(C=NCc3ccccn3)c3ccccc3c2=O)cc1	?	-65*	-21%	-24%	-2%
Cc1c(OCC(=O)N2CCC(C(=O)O)CC2)ccc2c3c(c(=O)oc12)CCC3	0.32µM*	10	-16%	-4%	-3%
Cc1ccc(Cn2ncc3c(N4CCN(c5ccccc5C)CC4)ncnc32)cc1	?	-14	18µM*	?	.
CC(=O)Nc1cccc(-c2cnc(N)c(C(=O)c3cccnc3)n2)c1	11µM*	.	-4%	10µM*	13µM*
COc1ccc(C(NCC(=O)NC(C)c2ccc(Cl)cc2)c2ccccc2)cc1 (stereo unspecified)	11µM*	15	-19%	.	.
C[C@@H]1COc2cccc(N3CCCC3)c2S(=O)(=O)N1	.	3	.	.	.
Cc1c(C(=O)NCC(C)(C)N2CCOCC2)cnn1-c1ncc2c(n1)-c1ccccc1CCC2	.	.	-11%	-7%	-13%
COC(=O)c1ccccc1NCc1cc(=O)oc2cc(O)c(O)cc12	-20%	0	-9%	?	7.1µM*
Cc1nc2c(nc1C)C(=O)c1ccccc1C2=O	?	?	?	4µM*	3.5µM*
CCc1ccc2oc(-c3cc(N)ccc3O)nc2c1	?	146	25µM*	-12%	.
O=C(NNc1c2ccccc2nc2ccccc12)c1ccc(Cl)cc1	?	90	-9%	-6%	i
c1cc(-c2sc(-c3ccncc3)c(-c3ccncc3)c2-c2ccncc2)ccn1	-27%	-79*	-26%	15%	i
CCc1ccccc1NC(=O)Cn1c(C(=O)OC)cc2oc(C)cc21	.	-3	-1%	-6%	-8%
COc1cccc(/C=N/NC(=O)c2cc3c(OC)cccc3[nH]2)c1OC	?	-33	?	-14%	-11%
